Source: PubChem
tim10-1 inh: growth inhibitors of tim10-1 mutant yeast; inhibition, % at 20 µM; AID 463190; actives 2.2% (n = 330,000); S. cerevisiae tim10-1 ts strain growth, BacTiter-Glo, 24 h;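 active means inhibition of at least 40%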;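 further: mutant grown at 25 °C; 0% = DMSO wells with yeast and 100% = wells holding no yeast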
TIM10 inh: growth inhibitors of TIM10 yeast strain. AID 463195. inhibition, % at 10 µM. actives 1.4% (n = 330,000). S. cerevisiae TIM10 strain growth, BacTiter-Glo luminescence, 24 h;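 active means inhibition of 40% or more at the single tested concentration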;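 further: wild-type TIM10 isogenic control strain grown at permissive 25 °C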
MPTP inh: permeability transition pore inhibition. isolated mouse mitochondria, Ca2+ swelling absorbance, 30 min. inhibition, % at 10 µM. actives 1.4% (n = 360,000). AID 602449;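 active means inhibition of 50% or more, scaled per plate between neutral and stimulator controls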;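 further: 0% = DMSO wells given calcium and 100% = 1 mM EGTA wells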
Mdm2 MdmX PPI: human Mdm2/MdmX binding inhibition; O15151+Q00987; SaOS-2 split-luciferase Mdm2/MdmX complementation, luminescence; inhibition, % at 8 µM; actives 3% (n = 330,000); AID 485346;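 active means inhibition of at least 50% at 8 µM in the primary screen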
tim23-1 inh: inhibits growth of tim23-1 mutant yeast | S. cerevisiae tim23-1 growth, BacTiter-Glo luminescence, 24 h | actives 1.3% (n = 330,000) | inhibition, % at 20 µM | AID 463212;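 active means growth inhibition of the mutant yeast at or above 50%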;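 further: temperature-sensitive mutant grown at 25 °C; plate controls were DMSO-treated mutant yeast for no effect and medium wells lacking yeast for full effect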
tim10-1 confirm: confirmation of tim10-1 mutant yeast growth inhibitors; shares compounds with tim10-1 inh; S. cerevisiae tim10-1 ts strain growth, BacTiter-Glo, 24 h; inhibition, % at 20 µM; actives 56% (n = 7,400); AID 463213;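 active means inhibition of yeast growth at or above a set limit in either of two repeat tests at 20 µM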;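 further: tim10-1 mutant grown at permissive 25 °C to find synthetic lethal compounds; 0% = DMSO yeast wells and 100% = medium wells without yeast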
Starred values were filed as active, the others as inactive; . = not tested or not shown. Only some compounds are listed: those with a hit (about 6.3% of all), similar ones and a draw of the others.

SMILES	tim10-1 inh	TIM10 inh	MPTP inh	Mdm2 MdmX PPI	tim23-1 inh	tim10-1 confirm
COc1ccc(Cl)cc1CC1(C)C(=O)Nc2ccc(S(=O)(=O)NC3CCCCC3)cc21 (stereo unspecified)	.	.	-1	.	.	.
Nc1nonc1-n1nnc(C(=O)N/N=C/c2ccccc2F)c1CN1CCc2ccccc21	46*	-5	-2	10	33	16
COCCCNC(=S)N/N=C/c1ccc2c(c1)OCO2	41*	24	2	4	35	14
CCOc1ccccc1-c1ccc(C(=O)NCc2ccc(Cl)cc2)o1	.	.	2	.	.	.
Cc1nn(C(C)(C)C)c(OC(=O)c2ccc3c(c2)OCO3)c1S(=O)(=O)c1ccccc1	46*	31	1	44	43	35*
Cc1cccc(C)c1NC(=S)N(Cc1ccccc1)Cc1cccs1	42*	24	2	0	34	39*
COc1ccccc1/C(C)=N/NC(=S)NCc1ccccc1	47*	26	5	-20	49	14
O=C(CN1C(=O)/C(=C\C=C\c2ccccc2)SC1=S)Nc1ccc(F)cc1	40*	14	5	8	7	23
Nc1c(N2CCN(c3ccccc3)CC2)c2ccccc2oc1=O	49*	11	-1	38	27	27*
CCOc1ccc(C(OC(=O)c2ccco2)C(=O)NCc2ccc(C)cc2)cc1 (stereo unspecified)	43*	-9	0	-16	23	12
CC(C)c1ccc(NC(=O)N2CCN(S(=O)(=O)c3ccccc3)CC2)cc1	41*	5	1	16	22	15
Cc1ccc(CNC(=O)COc2cc(O)c3c(c2)OC(C)(C)CC3=O)cc1	44*	8	0	-8	30	3
CCOCC(=O)Nc1cccc(-c2nc3cccnc3s2)c1C	13	7	-1	4	4	.
CC1=Nc2ccccc2/C1=C\c1nc(-c2ccc(F)cc2)oc1O	53*	39	8	13	24	29
Cc1occc1C(=O)Nc1nnc(C(F)(F)F)s1	9	1	2	-11	15	.
Cc1ccc2ncccc2c1[N+](=O)[O-]	16	6	1	-22	-9	.
O=C(NC(=S)NCc1ccc2c(c1)OCO2)c1ccccc1	45*	35	-10	19	50	25
CC(=O)c1ccc(Nc2c3c(nc4ccccc24)CCCC3)cc1	-8	-24	0	45	5	.
O=[N+]([O-])c1ccc(N=NNc2ccccc2)cc1	42*	14	11	-80	26	34*
O=C(NC(=S)NNC(=O)c1ccco1)c1ccc(Br)cc1	41*	9	0	38	7	29
Cc1ccc([C@@H]2C[C@H]3[C@@H](CN2S(=O)(=O)c2ccc(Cl)cc2)C(=O)C[C@@H](c2ccc(Cl)cc2)N3S(=O)(=O)c2ccccc2C)cc1	.	.	1	.	.	.
COc1ccc(CN2C(=O)CN(S(C)(=O)=O)CC2(C)C(=O)NC(C)C)cc1 (stereo unspecified)	.	.	2	.	.	.
COc1ccc(N2CCN(C(=O)CSc3nnc(-c4cc5ccccc5cc4O)n3C)CC2)cc1	45*	22	17	12	33	19
CCOC(=O)C1=CCN(S(=O)(=O)c2ccccc2C)C1c1ccccc1 (stereo unspecified)	.	.	0	.	.	.
Cc1cccc2cc(CN(Cc3ccccc3)C(=S)NCCCN(C)C)c(=O)[nH]c12	9	5	4	31	3	.
SMILES	tim10-1 inh	TIM10 inh	MPTP inh	Mdm2 MdmX PPI	tim23-1 inh	tim10-1 confirm
CCOC(=O)C1(C)CCCN(C(=O)c2cccc(OC(F)(F)F)c2)C1 (stereo unspecified)	.	.	0	.	.	.
COc1ccc(C=C(C(C)=O)C(=O)c2ccccc2)cc1	.	.	-3	.	.	.
Cc1cccc(NC(=O)c2nc[nH]c2C(=O)Nc2cccc(C)c2)c1	-6	15	4	40	-9	.
O=C(Nc1cccnc1Cl)c1cc(-c2ccc(O)cc2)on1	-11	-6	-1	-19	-11	.
Cc1nn(Cc2ccc(C(=O)Nc3ccccc3F)cc2)c(C)c1Cl	41*	11	2	-4	11	26
O=C(c1[nH]c(C(F)(F)F)nc1-c1ccccc1)N1CCC2(CC1)C(=O)NCN2c1ccccc1	.	.	-1	.	.	.
Cc1ccccc1NC(=O)c1cc(N)ccc1N1CCCCC1	41*	21	0	23	35	32*
O=C(Cn1cnc2c(OCc3ccccc3)ncnc21)NCc1ccccn1	-8	6	0	-12	5	.
Brc1ccc(Br)c2cnccc12	.	.	1	.	.	.
CCNC(=O)C1(C)CCCN(C(=O)c2cc(-c3cccs3)oc2C)C1 (stereo unspecified)	.	.	1	.	.	.
Cc1c(N/N=C(\C#N)C(=O)c2ccc(Cl)cc2)c(=O)n(-c2ccccc2)n1C	.	.	10	.	.	.
CC1=C(C(=O)N2CCc3ccccc32)C2(CCC(C)CC2)OC1=O (stereo unspecified)	48*	22	4	1	28	33*
Cc1ccc(S(=O)(=O)N2CCCCC2)cc1NC(=O)C1CCN(C(=O)OC(C)(C)C)CC1	.	.	1	.	.	.
FC(F)(F)c1cccc(NC(=S)NCCN2CCOCC2)c1	6	12	2	-5	14	.
CC(C)Cn1c(=O)c2c(nc3n2CCCN3Cc2ccccc2)n(C)c1=O	42*	15	-1	3	28	28
O=C(OCC(O)C1OC(c2ccccc2)OC(COC(=O)c2ccccc2)C1O)c1ccccc1 (stereo unspecified)	.	.	2	.	.	.
CCN(C)C1CN(Cc2cn(Cc3ccc(F)cc3)nn2)S(=O)(=O)C1 (stereo unspecified)	.	.	1	.	.	.
CCCCCC(=O)Nc1nc(C)c(-c2csc(Nc3ccc(Cl)cc3)n2)s1	41*	28	1	17	21	26
COc1ccc(Cl)cc1NC(=O)CN(C)C(=O)C12CC3CC(CC(Cl)(C3)C1)C2	43*	27	-2	23	50	34*
CCCCn1c(N)c(N(CCC(C)C)C(=O)c2c(CC)noc2C)c(=O)[nH]c1=O	.	.	1	.	.	.
O=C(Nc1ccc2c(c1)OCCO2)c1c(Cl)cccc1Cl	.	.	0	.	.	.
CCCN(CC(=O)Nc1ccccc1OC)C(=O)c1ccc2[nH]c3c(c2c1)CC(C)CC3 (stereo unspecified)	41*	23	-1	-5	43	30
O=C1CC(N2CCCN(C3CC(=O)N(c4ccc(F)cc4)C3=O)CC2)C(=O)N1c1ccc(F)cc1 (stereo unspecified)	47*	22	-1	23	36	42*
c1ccc(-c2n[nH]c3c2CCC3)cc1	-34	-3	-3	13	3	.
O=c1oc2ccccc2c(Nc2ccccc2O)c1[N+](=O)[O-]	11	9	0	-12	-13	.
O=C(Nc1ccc(Oc2cccnc2)cc1)C1CCN(Cc2cc(Cl)ccc2O)CC1	49*	7	1	41	13	-4
